These results are taken from PubChem BioAssay (NCATS).

Records with an inconclusive call do not appear. Unmarked numbers belong to inactive results. Active and inactive are the calls of the source. Unless noted, calls follow the shape of the dose curve; as a rule, active = well fitted curve in the direction sought with a large enough effect; inconclusive = small, poorly fitted or top-dose-only effect, or another doubt; inactive = no such curve, though single readings can be large; an effect the other way counts as inactive or inconclusive.

Assay [1] deals with Aldehyde dehydrogenase, mitochondrial (Homo sapiens) (UniProt P05091). Put plainly: qHTS for Inhibitors of the Aldehyde Dehydrogenase Family (ALDH2) Confirmatory screens (AID 2061303; active = well fitted inhibition curve with a large enough effect; title and protocol of this record describe different tests; also: nearly all actives have a fitted effect of over 45% in size; also: potency is read from the fitted curve at half-maximal effect). A general note: In qHTS, concentration-response curves come from the screen itself.
The nature of assay [2]: qHTS for Inhibitors of the Aldehyde Dehydrogenase Family (ALDH1A2, ALDH1A3, ALDH2, ALDH3A1) (AID 2061307). Also: nearly all actives have a fitted effect of over 50% in size. As to Potency: test system not described further here; potency is read from the fitted curve at half-maximal effect.
Assay [3] concerns the target Aldehyde dehydrogenase, mitochondrial (Homo sapiens) (UniProt P05091). Put plainly: qHTS for Inhibitors of the Aldehyde Dehydrogenase Family (ALDH2) Primary screen (AID 2061308). Also: nearly all actives have a fitted effect of over 55% in size. Also: potency is read from the fitted curve at half-maximal effect.
Assay [4] addresses Retinaldehyde dehydrogenase 3 (Homo sapiens) (UniProt P47895). Put plainly: qHTS for Inhibitors of the Aldehyde Dehydrogenase Family (ALDH1A3) Confirmatory screens (AID 2061311). Also: nearly all actives have a fitted effect of over 60% in size. Also: potency is read from the fitted curve at half-maximal effect.
For assay [5], the target named is Retinal dehydrogenase 2 (Homo sapiens) (UniProt O94788). Put plainly: qHTS for Inhibitors of the Aldehyde Dehydrogenase Family (ALDH1A2) Confirmation screens (AID 2061314). Also: nearly all actives have a fitted effect of over 65% in size. Also: potency is read from the fitted curve at half-maximal effect.
The target of assay [6] is Aldehyde dehydrogenase 1A1 (Homo sapiens) (UniProt P00352). Put plainly: qHTS for Inhibitors of the Aldehyde Dehydrogenase Family (ALDH1A1) Confirmatory screens (AID 2061316). Also: nearly all actives have a fitted effect of over 65% in size. Also: potency is read from the fitted curve at half-maximal effect.
Assay [7] concerns the target Aldehyde dehydrogenase, mitochondrial (Homo sapiens) (UniProt P05091). Put plainly: qHTS for Inhibitors of the Aldehyde Dehydrogenase Family (ALDH2) Validation screens (AID 2061302; active = well fitted inhibition curve with a large enough effect; title and protocol of this record describe different tests;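 also: plate controls were DMSO vehicle for no effect and maximal DPI positive control response for full effect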).
For assay [8], the target named is Retinaldehyde dehydrogenase 3 (Homo sapiens) (UniProt P47895). Put plainly: qHTS for Inhibitors of the Aldehyde Dehydrogenase Family (ALDH1A3) Validation screen (AID 2061312). Also: % is scaled to controls: 0 for no effect and ±100 for the full control effect; nearly all actives have a fitted effect of over 45% in size.
Assay [9] can be described thus: BET inhibitor-based combinations targeting novel dependencies in MECOM-rearranged (r) AML: MV-4-11 cell line (AID 2202233). Also: nearly all actives have a fitted effect of over 45% in size. Also: potency is read from the fitted curve at half-maximal effect. In a few lines:
(§1)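 Each compound is tested in an 11-point concentration series against 500 seeded cells/well for 48 hr. The luminescent viability signal is normalized to DMSO and blank wells, then reduced to AUC and a cell-line-centred Z-AUC.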

The nature of assay [10]: BET inhibitor-based combinations targeting novel dependencies in MECOM-rearranged (r) AML: HNT-34 cell line (AID 2202234).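 Also: plate controls were vehicle wells for no effect and cell-free wells for full effect; nearly all actives have a fitted effect of over 35% in size.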 In a few lines: as §1
Assay [11] in a line: BET inhibitor-based combinations targeting novel dependencies in MECOM-rearranged (r) AML: UCSD-AML1 cell line (AID 2202235).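 Also: series mostly up to about 46 µM; plate controls were DMSO vehicle wells for no effect and blank wells for full effect; nearly all actives have a fitted effect of over 40% in size.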 In a few lines: as §1
The nature of assay [12]: BET inhibitor-based combinations targeting novel dependencies in MECOM-rearranged (r) AML: AML-191 cell line (AID 2202236; also: nearly all actives have a fitted effect of over 35% in size; also: potency is read from the fitted curve at half-maximal effect). A digest of the protocol:
(§2)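 A 48 hr incubation preceded viability reading by CellTiter-Glo, with 15 min room-temperature development. Dose series had 11 points; normalization used DMSO and empty wells; AUC was computed and mean-centered per line as Z-AUC.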

Assay [13] in a line: BET inhibitor-based combinations targeting novel dependencies in MECOM-rearranged (r) AML: AML-194 cell line (AID 2202237;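 also: plate controls were vehicle wells for no effect and wells without cells for full effect; nearly all actives have a fitted effect of over 40% in size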). In a few lines:
as §2

Assay [14] concerns the target Retinaldehyde dehydrogenase 3 (Homo sapiens) (UniProt P47895). Put plainly: qHTS for Inhibitors of the Aldehyde Dehydrogenase Family (ALDH1A3) Primary screen (AID 2061315).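 Also: plate controls were DMSO vehicle for no effect and reference inhibitor for full effect.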
The nature of assay [15]: BET inhibitor-based combinations targeting novel dependencies in MECOM-rearranged (r) AML: SET-2 cell line (AID 2202231).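 Also: plate controls were DMSO treated cells for no effect and wells without cells for full effect; nearly all actives have a fitted effect of over 35% in size.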 To be noted: SET-2 AML cells viability, CellTiter-Glo luminescence, 48 h; viability: hits give low values, series mostly up to about 46 µM. A digest of the protocol:
as §2
For orientation: ATP-based viability assays read luminescence as a measure of living cells.

The nature of assay [16]: BET inhibitor-based combinations targeting novel dependencies in MECOM-rearranged (r) AML: OCI-AML3 cell line (AID 2202232). Also: potency is read from the fitted curve at half-maximal effect; nearly all actives have a fitted effect of over 35% in size. To be noted: Potency: OCI-AML3 viability. In a few lines:
as §2

`N#Cc1c(-c2ccc([N+](=O)[O-])o2)no[n+]1[O-]`: the Potency in [1] was 2.82 µM (active); in assay [2], 10.1 µM (active); in [3], 3.16 µM (active); in assay [4] it was 7.94 µM (active); in assay [5], 15.8 µM (active); in assay [6], 2.25 µM (active).

On to `O=C(CNC12CC3CC(CC(C3)C1)C2)c1ccc(Cl)cc1`, for which the Potency entry in assay [2] was “inactive”.

As to `CN1C(=O)CCS(=O)(=O)C1c1ccc(Cl)cc1` (stereo not given), the Potency entry in assay [7], in [8], in [9], in assay [10], in assay [11] and in assay [12] was “inactive” in each case. Also, in [13], the Potency entry was “inactive”.

Regarding `CCCCCN(C)CCC(O)(P(=O)(O)O)P(=O)(O)O`, the Potency entry in assay [7] and in assay [8] was “inactive” throughout.

In the case of `O=S(=O)(c1ccccc1F)N1CCOc2c(N3CCNCC3)cccc21`, the Potency result in [1], in assay [2], in assay [3], in [4], in assay [5] and in assay [14] was “inactive” throughout. Besides, the Potency entry in [6] is “inactive”.

Turning to `CC1=C(C)C(=O)C(CC[C@](C)(O)CCC[C@H](C)CCC[C@H](C)CCCC(C)C)=C(C)C1=O`, the Potency result in [2], in [3] and in assay [6] was “inactive” throughout. The Potency in assay [4] was 10.1 µM (active); in [5], 4.49 µM (active).

Take `O=S(=O)(Nc1ccc(-c2ccccc2)cc1)c1ccc(NCc2cccc(Cl)c2O)cc1`: the Potency in [2] and in assay [5] was 25.2 µM (active) throughout. The Potency entry in [14] was “inactive”.

For `CC(=O)c1cccc(N=[N+]=[N-])c1`, the Potency result in assay [2] is “inactive”.

Regarding `CCOc1ccc(CCNC(=O)c2cc3ccncc3n2Cc2cccc(C)n2)cc1OCC`, the Potency entry in [2], in assay [3], in assay [14] and in assay [6] was “inactive” in each case.

For the molecule `O=[N+]([O-])/C=C/c1ccc2c(c1)OCO2`, the Potency in assay [2] is 5.01 µM (active); in assay [4], 15.8 µM (active); in [5], 35.5 µM (active); in [6] it was 3.57 µM (active). In addition, the Potency result in assay [8] is “inactive”.

`Oc1ccc(C2=CCNCC2)cc1O`: the Potency result in [2] was “inactive”.

`COc1cc(O)c2c(c1)CCC[C@@H](O)[C@H](O)C(=O)/C=C\C[C@H](C)OC2=O`: the Potency result in assay [1], in assay [3], in assay [4], in [5] and in [14] was “inactive” each time.

For `COc1ccc(-c2nc(CS(=O)CC(=O)N3CCC4(CC3)OCCO4)c(C)o2)cc1` (stereo not given), in assay [2], the Potency entry was “inactive”.

Consider `CC(=O)c1ccc(N=[N+]=[N-])cc1`, for which the Potency in [2] is 8.96 µM (active).

The viability is a read-out of living cells in per cent, often relative to untreated cells. As for `CC(C)c1cccc(C(C)C)c1O`, the Potency result in assay [7], in assay [8], in assay [9] and in assay [11] was “inactive” throughout. Moreover, the viability in assay [15] was 105%.

In the case of `CO[C@@H]1C[C@H](O[C@H]2CC[C@]3(C)C4CC[C@]5(C)[C@@H](C6=CC(=O)OC6)[C@@H](OC(C)=O)C[C@]5(O)C4CC[C@@H]3C2)OC(C)[C@H]1O` (stereo not given in full), in [2], the Potency result was “inactive”.

Turning to `O=c1[nH]c(CN2CCNCC2)nc2ccccc12`, in [2], the Potency entry was “inactive”.

As for `N[C@@]1(c2ccccc2Cl)CCC=CC1=O`, in [2], the Potency result was “inactive”.

For the molecule `N#Cc1c(-c2cccc(-c3no[n+]([O-])c3C#N)c2)no[n+]1[O-]`, the Potency in assay [1] was 1.27 µM (active); in assay [3] it was 0.282 µM (active); in assay [5] it was 1.27 µM (active); in assay [6] it was 12.7 µM (active). Further, the Potency entry in assay [14] is “inactive”.

Take `Cc1ccc(S(=O)(=O)N[C@@H](CCCCN)C(=O)CCl)cc1`: the Potency entry in assay [1], in [2] and in assay [4] was “inactive” throughout. The Potency in assay [5] was 12.7 µM (active).

As to `CCC1(c2ccc(N)cc2)CCC(=O)NC1=O` (stereo not given), the Potency result in assay [7], in [8], in [9], in assay [12] and in [13] was “inactive” throughout. Besides, in assay [15], the viability was 114%.

As for `CCOc1ccc(CCNC(=O)c2cc3cnccc3n2Cc2cccc(C)n2)cc1OCC`, the Potency entry in assay [1], in assay [3], in assay [14] and in [6] was “inactive” throughout.

Regarding `N#Cc1c(-c2cc(F)cc(-c3no[n+]([O-])c3C#N)c2)no[n+]1[O-]`, the results for the Potency in assay [1], in assay [5] and in assay [6] were 0.357 µM (active), 1.59 µM (active) and 11.3 µM (active), respectively.

For the molecule `CC(=O)N(C)CC#CCN1CCC(O)CC1`, the Potency entry in assay [2] was “inactive”.

On to `CCCCCn1c(C)c(C(=O)c2ccc(OC)c3ccccc23)c2ccccc21`, for which the Potency result in [2] was “inactive”.

Regarding `Cc1cc(C(=O)CN2CCCC2)c(C)n1-c1ccc(F)cc1`, the Potency entry in [1], in assay [2], in assay [3], in assay [4], in assay [8] and in assay [14] was “inactive” throughout.

As to `C=C(C)[C@H]1Cc2c(ccc3c2O[C@@H]2COc4cc(OC)c(OC)cc4[C@@H]2C3=O)O1`, the Potency result in [7] was “inactive”. The Potency in assay [16] was 0.332 µM (active); in assay [9] it was 0.417 µM (active); in assay [12] it was 0.934 µM (active).

Turning to `CC(=O)OCC1=C(C(=O)O)N2C(=O)C(NC(=O)CCCC(N)C(=O)O)C2SC1` (stereo not given), the Potency result in assay [1] and in assay [4] was “inactive” in each case.

Take `N#C/C(=C\c1ccc(O)c(O)c1)C(N)=S`: the Potency in assay [1] is 8.96 µM (active); in assay [2] it was 3.18 µM (active); in [4], 1.01 µM (active); in assay [5], 5.65 µM (active); in assay [6], 1.42 µM (active).

On to `C[C@@H]1Cc2c(Cl)cc(C(=O)N[C@@H](Cc3ccccc3)C(=O)O)c(O)c2C(=O)O1`, for which the Potency result in [1], in assay [2], in assay [3], in [5] and in assay [14] was “inactive” in each case.

For the molecule `NC(N)=Nc1ccc2[nH]c3c(c2c1)C[C@@]1(O)C2Cc4ccc(O)c5c4[C@@]1(CCN2CC1CC1)[C@H]3O5`, the Potency entry in assay [2] was “inactive”.

As for `CN(Cc1ccccc1)C[C@H]1CN2CC[C@H]1C[C@@H]2CNC(=O)c1ccc(C(F)(F)F)cc1`, the Potency entry in [1] was “inactive”.
